From PubChem
RGS16-Gao: regulators of human RGS16-Galphao interaction; binding response (% of control), % at 10 µM; bead-based flow cytometry RGS16-Galphao binding, fluorescence; actives lie on both sides; 220,000 tested, 0.38% active; call rule not given here;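 note: Galphao activated by GDP with aluminum fluoride before binding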
Target sequence (O15492 whole entry, looked up): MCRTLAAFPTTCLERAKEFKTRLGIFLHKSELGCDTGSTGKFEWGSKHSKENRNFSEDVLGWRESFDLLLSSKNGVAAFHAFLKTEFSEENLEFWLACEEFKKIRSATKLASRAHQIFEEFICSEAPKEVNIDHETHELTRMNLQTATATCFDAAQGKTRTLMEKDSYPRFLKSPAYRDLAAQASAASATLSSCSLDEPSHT
Target sequence (P09471 whole entry, looked up): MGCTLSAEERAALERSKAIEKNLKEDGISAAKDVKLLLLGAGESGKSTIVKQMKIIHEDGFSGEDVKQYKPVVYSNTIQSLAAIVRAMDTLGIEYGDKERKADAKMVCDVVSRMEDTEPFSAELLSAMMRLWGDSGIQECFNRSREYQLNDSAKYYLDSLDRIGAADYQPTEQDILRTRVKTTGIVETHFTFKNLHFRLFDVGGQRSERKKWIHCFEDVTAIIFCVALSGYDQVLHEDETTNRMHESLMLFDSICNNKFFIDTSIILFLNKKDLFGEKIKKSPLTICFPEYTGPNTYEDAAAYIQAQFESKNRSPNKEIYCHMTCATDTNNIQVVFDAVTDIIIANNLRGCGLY
RGS8-Gao reg: regulators of human RGS8-Galphao interaction; 220,000 tested, 0.34% active; response (percent of control binding), % at 10 µM; P09471; AID 1423; multiplexed bead flow cytometry, RGS8-Galphao binding; actives lie on both sides; in the data active = response below about 60% or above about 140%; inactive = in between;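 note: Galphao activated as the GDP aluminium fluoride complex binding bead-coupled RGS8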
Target sequence (P09471 whole entry, looked up): as above
GSH fluor: compound fluoresces at 488/530 nm on GSH beads; GSH beads flow cytometry, compound fluorescence 488/530 nm; hits give high values; fluorescence (KMESF) at 10 µM; 190,000 tested, 0.25% active; in the data active = fluorescence above about 89;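 note: glutathione beads carrying GST-tagged Bcl family fusion proteins plus one bare bead set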
RGS4-Gao reg: human RGS4-Galphao interaction regulation; P09471; Multiplexed bead flow cytometry, RGS4-Galphao binding; actives lie on both sides; binding response (% of control), % at 10 µM; 220,000 tested, 0.33% active; AID 1415; in the data active = binding response below about 49% or above about 150%; inactive = in between;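 note: fluorescent Galphao activated with aluminum fluoride binding bead-coupled RGS4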
RGS7-Gao reg: human RGS7-Galphao interaction regulation; 220,000 tested, 0.35% active; P09471; Multiplexed bead flow cytometry, RGS7-Galphao binding; actives lie on both sides; binding response (% of control), % at 10 µM; AID 1439; in the data active = binding response below about 49% or above about 150%; inconclusive = no clear call, values can overlap the other calls; inactive = in between;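 note: fluorescent Galphao held in activated GDP-AlF4 state binding bead-coupled RGS7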
Avidin fluor: compound fluoresces at 488/530 nm on avidin beads | compound fluorescence 488/530 nm, flow cytometry; hits give high values | fluorescence (KMESF) at 10 µM | 220,000 tested, 0.38% active; in the data active = fluorescence above about 47
Large screens that a line does not name were inactive; [ ] = another dose, or the depositor's remark. In the library only some 1.2% were active in any assay of this set; here they are far more common.

O=C(/C=C/c1ccccc1)N1CCN(c2c(Cl)cccc2[N+](=O)[O-])CC1	none
CC(=O)N(c1ccccc1C)C1CCCC1	none
NS(=O)(=O)c1ccc(NS(=O)(=O)c2ccc(NC(=O)c3ccc(-c4ccccc4)cc3)cc2)cc1	Avidin fluor 373
Cc1cnc(NC(=O)CSc2nnc(-c3cccs3)n2C)s1	GSH fluor 269
COC(=O)c1c(N2C(=O)CC(Sc3ccccc3C(=O)O)C2=O)sc2c1CCCC2 (centres undefined)	none
CCn1c2ccccc2c2cc(NC(=O)N3CCOCC3)ccc21	Avidin fluor 47
COc1ccc2nc(SCC(=O)Nc3nccs3)[nH]c2c1	none
Cc1ccc(S(=O)(=O)Nc2nc(C)c(NC(=O)OCCCl)s2)cc1	Avidin fluor 62
CN(CCN1CCc2ccccc2C1)Cc1nc(Cc2ccccc2F)no1	RGS16-Gao 20, RGS8-Gao reg 27, RGS4-Gao reg 28, RGS7-Gao reg 17
CCCC(=O)c1ccc(O)cc1O	RGS7-Gao reg inconclusive (no result: GSH fluor)
CC1Cc2ccccc2N1C(=O)CSc1nnnn1C (centres undefined)	GSH fluor 251
O=C(NC1CCS(=O)(=O)C1)C1C2CC3CC(C2)CC1C3 (centres undefined)	Avidin fluor 55
N#Cc1nc(COc2ccc(-c3ccccc3)cc2)oc1NCCCN1CCOCC1	Avidin fluor 233
Cc1cc(NC(=O)C2(c3ccccc3)CCCC2)no1	Avidin fluor 59
CN(C)S(=O)(=O)c1ccc(Cl)c(NC(=O)COC(=O)C2CSC3(C)CCC(=O)N23)c1 (centres undefined)	none
Cn1cnc2c(=O)[nH]cc([N+](=O)[O-])c21	Avidin fluor 62
CCCN(Cc1cc2cc(OC)ccc2[nH]c1=O)C(=O)c1ccco1	RGS7-Gao reg inconclusive, Avidin fluor 49 (no result: GSH fluor)
CC(C)Nc1cc(C(F)(F)F)nc(-c2ccccn2)n1	RGS4-Gao reg 152.7[activator], RGS7-Gao reg 273.6[activator], Avidin fluor 332
CCCCN(Cc1cc2cc(OC)ccc2[nH]c1=O)C(=O)c1ccco1	none
COc1ccc(/C(C)=N/NC(=S)Nc2cc(C)ccc2C)cc1	RGS7-Gao reg inconclusive
Cc1c(N=Nc2c(-c3ccc([N+](=O)[O-])cc3)[nH]n(C(N)=S)c2=O)cccc1[N+](=O)[O-]	none
COc1ccccc1NC(C)=O	GSH fluor 251
CC12CCC(C(=Nc3ccc(N=C4C(=O)C5(C)CCC4C5(C)C)cc3)C1=O)C2(C)C	RGS7-Gao reg inconclusive, Avidin fluor 57 (no result: GSH fluor)
COc1cccc2cc(C(=O)N3CCCCC3C)c(=O)oc12 (centres undefined)	GSH fluor 120
O=C(O)CSc1ncnc2sc(-c3ccccc3)cc12	none
CCOc1ccc(CC(=O)NNC(=O)NC2CCCCC2)cc1	none
COC(=O)c1ccc(Nc2nc(C)cc(C)n2)cc1	none
O=C(c1cnn2c(C(F)(F)F)cc(-c3cccs3)nc12)N1CCN(C(c2ccccc2)c2ccccc2)CC1	GSH fluor 126
NC(=S)n1[nH]c(-c2ccc([N+](=O)[O-])cc2)c(N=Nc2ccccc2[N+](=O)[O-])c1=O	GSH fluor 453
CCOc1ccc(OCC)c(NC(=O)C2CCN(c3ncccn3)CC2)c1	none
Cc1c(C(=O)NCC2CCCO2)cccc1[N+](=O)[O-] (centres undefined)	none
COc1cc(C(=O)NNc2nc3cc4c(cc3s2)OCO4)cc(OC)c1OC	RGS4-Gao reg 161[activator]
Cc1sc2nc3c4ccccc4c(NCc4ccco4)nn3c(=O)c2c1C	Avidin fluor 65
Cc1cc(C(=O)NC2CCCc3ccccc32)no1 (centres undefined)	Avidin fluor 47
COC(=O)c1sc2ccccc2c1C(=O)OC	Avidin fluor 61
Cc1ccc(N2CC(=O)Nc3c(oc4nc(-c5ccccc5)cc(C)c34)C2=O)cc1	RGS7-Gao reg inconclusive (no result: GSH fluor)
COc1ccc(S(=O)(=O)NCC(=O)O)cc1C(=O)NC1CCCCC1	none
COc1ccc(/C=N/Nc2nc(Nc3ccccc3)nc(N3CCCC3)n2)cc1	Avidin fluor 78
COc1ccc(Cl)cc1N(CC(=O)N/N=C/c1ccc(OC(C)C)cc1)S(=O)(=O)c1ccc(C)c([N+](=O)[O-])c1	none
Cc1cc(C(C)(C)C)oc1C(=O)Nc1ccc(CC(=O)O)cc1	GSH fluor 239
Cc1ccc(-c2nnc(SCC(=O)N3CCCC3)o2)cc1	GSH fluor 259
O=C(CSc1c(F)c(F)cc(F)c1F)Nc1ccc(C2SCCS2)cc1	RGS7-Gao reg inconclusive (no result: GSH fluor)
COc1ccccc1NC(=O)NCCCl	Avidin fluor 92
Cc1cc(=O)oc2cc(OC(C)C(=O)N3CCOCC3)ccc12 (centres undefined)	none
Cc1ccc(S(=O)(=O)N(C)Cc2nc(-c3ccncc3)no2)cc1	Avidin fluor 50
COc1ccc(C2CC(c3ccccc3)=NN2C(=O)COC(=O)/C=C/c2ccc(O)c(OC)c2)cc1 (centres undefined)	RGS7-Gao reg inconclusive (no result: GSH fluor)
CCCC(=O)Nc1ccc2nc(SCC(=O)Nc3nccs3)sc2c1	RGS16-Gao 14.8, RGS8-Gao reg 11.6, RGS4-Gao reg 21.5, RGS7-Gao reg 14.6
CCC(CC)NC(=O)Cc1ccc(F)cc1	none
Cc1ccsc1/C=N/n1c(-c2cc(-c3ccccc3)n[nH]2)n[nH]c1=S	RGS7-Gao reg inconclusive (no result: GSH fluor)
COc1ccccc1NC(=O)NCCC1=CCCCC1	none
CC(Oc1ccc(C#N)cc1)C(=O)c1ccc(F)c(F)c1 (centres undefined)	none
Cc1nc(N2CCN(c3ccccc3)CC2)[nH]c(=O)c1CCC(C)C	RGS7-Gao reg inconclusive
Cc1cc(C)n(C2CC(=O)N(c3ccc(Cl)c(Cl)c3)C2=O)n1 (centres undefined)	RGS7-Gao reg inconclusive (no result: GSH fluor)
Cc1nc(-c2ccc(S(=O)(=O)NCc3ccccn3)s2)cs1	RGS7-Gao reg inconclusive (no result: GSH fluor)
Cc1cc(Nc2ncc(Cl)cc2Cl)n(-c2ccccn2)n1	GSH fluor 268
CS(=O)(=O)N1CCN(C(=O)Cc2ccccc2Cl)CC1	none
Cc1nn(-c2ccccc2)c(=S)c2ccccc12	none
N#Cc1cc(-c2ccc(Cl)cc2)cnc1Sc1ccccc1	RGS16-Gao 1.3, RGS8-Gao reg 12, RGS4-Gao reg 21, RGS7-Gao reg 15
